According to the supplement of paper PMC11732987, “Enantioselective OTUD7B fragment discovery through chemoproteomics screening and high-throughput optimisation” (Communications Chemistry, 2025):

Columns and labels:
Assay in all cases: log2 ratio of Biotin-Ahx-Ub-VS probe labelling (fragment/DMSO); higher = less target engagement (more negative = stronger competition), active = hit call of the paper (q ≤ 0.05, log2 ratio ≤ -1)
Settings in all cases: compound concentration: 200 uM; treatment time: 3 h
USP19 = target: T1, USP19 (UniProt O94966)
T1 sequence (whole entry): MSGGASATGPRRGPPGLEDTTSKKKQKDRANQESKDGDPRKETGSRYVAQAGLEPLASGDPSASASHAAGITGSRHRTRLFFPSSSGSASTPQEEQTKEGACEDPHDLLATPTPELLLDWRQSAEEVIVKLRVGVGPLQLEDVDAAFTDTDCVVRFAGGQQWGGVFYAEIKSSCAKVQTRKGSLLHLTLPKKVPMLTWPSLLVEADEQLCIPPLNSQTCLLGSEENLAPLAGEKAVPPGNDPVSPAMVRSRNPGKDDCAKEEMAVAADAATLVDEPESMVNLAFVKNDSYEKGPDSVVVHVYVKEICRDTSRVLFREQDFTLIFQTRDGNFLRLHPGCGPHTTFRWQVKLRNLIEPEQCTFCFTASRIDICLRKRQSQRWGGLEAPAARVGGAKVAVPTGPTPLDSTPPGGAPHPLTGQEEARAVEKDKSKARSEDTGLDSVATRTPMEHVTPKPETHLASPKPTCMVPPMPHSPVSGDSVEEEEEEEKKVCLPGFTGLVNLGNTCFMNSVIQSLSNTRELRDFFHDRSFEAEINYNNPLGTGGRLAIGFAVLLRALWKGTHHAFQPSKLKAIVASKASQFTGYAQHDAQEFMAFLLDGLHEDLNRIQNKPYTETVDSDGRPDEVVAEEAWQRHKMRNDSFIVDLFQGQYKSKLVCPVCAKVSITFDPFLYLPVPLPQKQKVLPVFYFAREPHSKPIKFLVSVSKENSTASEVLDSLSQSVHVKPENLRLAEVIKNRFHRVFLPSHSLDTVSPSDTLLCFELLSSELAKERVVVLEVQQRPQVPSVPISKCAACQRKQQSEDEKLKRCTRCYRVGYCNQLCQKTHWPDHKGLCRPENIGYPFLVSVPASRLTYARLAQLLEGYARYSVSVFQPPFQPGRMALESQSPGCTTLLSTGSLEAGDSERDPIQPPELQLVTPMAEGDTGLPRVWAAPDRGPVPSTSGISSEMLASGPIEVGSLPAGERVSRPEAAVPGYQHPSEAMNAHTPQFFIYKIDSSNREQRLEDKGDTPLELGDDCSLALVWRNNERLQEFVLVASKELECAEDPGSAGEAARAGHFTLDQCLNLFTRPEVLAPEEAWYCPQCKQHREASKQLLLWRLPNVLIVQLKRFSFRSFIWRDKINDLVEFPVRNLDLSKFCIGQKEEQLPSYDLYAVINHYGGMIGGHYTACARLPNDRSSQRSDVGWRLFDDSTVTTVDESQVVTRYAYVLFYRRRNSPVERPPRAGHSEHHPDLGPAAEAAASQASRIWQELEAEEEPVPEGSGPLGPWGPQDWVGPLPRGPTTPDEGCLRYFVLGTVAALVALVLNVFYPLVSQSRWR
Outline: (§1)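 The table lists average log2 ratios of fragment over vehicle, from an unpaired t-test on global-median-normalised Spectronaut label-free quantities. Proteins with ≥2 unique peptides were used. Samples were HEK293T lysate (495 µg) treated in triplicate with fragment at 200 µM or vehicle for 3 h, then with Biotin-Ahx-Ub-VS (0.5 µM final) for 1 h, with labelled DUBs NeutrAvidin-enriched and run by diaPASEF LC-MS/MS.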

USP22 = target: T2, USP22 (UniProt Q9UPT9)
T2 sequence (whole entry): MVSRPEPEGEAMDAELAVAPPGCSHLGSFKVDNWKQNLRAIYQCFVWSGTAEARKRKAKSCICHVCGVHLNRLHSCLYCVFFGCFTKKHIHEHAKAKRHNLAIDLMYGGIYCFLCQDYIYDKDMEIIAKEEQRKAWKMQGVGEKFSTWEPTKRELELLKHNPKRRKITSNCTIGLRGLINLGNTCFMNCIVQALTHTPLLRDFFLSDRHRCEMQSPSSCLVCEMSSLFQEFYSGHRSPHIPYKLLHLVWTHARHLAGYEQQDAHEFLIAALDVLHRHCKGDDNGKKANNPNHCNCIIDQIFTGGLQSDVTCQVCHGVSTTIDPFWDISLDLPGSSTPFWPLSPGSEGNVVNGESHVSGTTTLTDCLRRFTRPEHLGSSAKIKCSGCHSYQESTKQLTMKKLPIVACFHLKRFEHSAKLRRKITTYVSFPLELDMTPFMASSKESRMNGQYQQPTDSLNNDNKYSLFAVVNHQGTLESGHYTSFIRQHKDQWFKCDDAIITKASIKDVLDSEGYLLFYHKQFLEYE
Outline: as §1

USP24 = USP24 (UniProt Q9UPU5)
Sequence of USP24 (Q9UPU5 whole entry): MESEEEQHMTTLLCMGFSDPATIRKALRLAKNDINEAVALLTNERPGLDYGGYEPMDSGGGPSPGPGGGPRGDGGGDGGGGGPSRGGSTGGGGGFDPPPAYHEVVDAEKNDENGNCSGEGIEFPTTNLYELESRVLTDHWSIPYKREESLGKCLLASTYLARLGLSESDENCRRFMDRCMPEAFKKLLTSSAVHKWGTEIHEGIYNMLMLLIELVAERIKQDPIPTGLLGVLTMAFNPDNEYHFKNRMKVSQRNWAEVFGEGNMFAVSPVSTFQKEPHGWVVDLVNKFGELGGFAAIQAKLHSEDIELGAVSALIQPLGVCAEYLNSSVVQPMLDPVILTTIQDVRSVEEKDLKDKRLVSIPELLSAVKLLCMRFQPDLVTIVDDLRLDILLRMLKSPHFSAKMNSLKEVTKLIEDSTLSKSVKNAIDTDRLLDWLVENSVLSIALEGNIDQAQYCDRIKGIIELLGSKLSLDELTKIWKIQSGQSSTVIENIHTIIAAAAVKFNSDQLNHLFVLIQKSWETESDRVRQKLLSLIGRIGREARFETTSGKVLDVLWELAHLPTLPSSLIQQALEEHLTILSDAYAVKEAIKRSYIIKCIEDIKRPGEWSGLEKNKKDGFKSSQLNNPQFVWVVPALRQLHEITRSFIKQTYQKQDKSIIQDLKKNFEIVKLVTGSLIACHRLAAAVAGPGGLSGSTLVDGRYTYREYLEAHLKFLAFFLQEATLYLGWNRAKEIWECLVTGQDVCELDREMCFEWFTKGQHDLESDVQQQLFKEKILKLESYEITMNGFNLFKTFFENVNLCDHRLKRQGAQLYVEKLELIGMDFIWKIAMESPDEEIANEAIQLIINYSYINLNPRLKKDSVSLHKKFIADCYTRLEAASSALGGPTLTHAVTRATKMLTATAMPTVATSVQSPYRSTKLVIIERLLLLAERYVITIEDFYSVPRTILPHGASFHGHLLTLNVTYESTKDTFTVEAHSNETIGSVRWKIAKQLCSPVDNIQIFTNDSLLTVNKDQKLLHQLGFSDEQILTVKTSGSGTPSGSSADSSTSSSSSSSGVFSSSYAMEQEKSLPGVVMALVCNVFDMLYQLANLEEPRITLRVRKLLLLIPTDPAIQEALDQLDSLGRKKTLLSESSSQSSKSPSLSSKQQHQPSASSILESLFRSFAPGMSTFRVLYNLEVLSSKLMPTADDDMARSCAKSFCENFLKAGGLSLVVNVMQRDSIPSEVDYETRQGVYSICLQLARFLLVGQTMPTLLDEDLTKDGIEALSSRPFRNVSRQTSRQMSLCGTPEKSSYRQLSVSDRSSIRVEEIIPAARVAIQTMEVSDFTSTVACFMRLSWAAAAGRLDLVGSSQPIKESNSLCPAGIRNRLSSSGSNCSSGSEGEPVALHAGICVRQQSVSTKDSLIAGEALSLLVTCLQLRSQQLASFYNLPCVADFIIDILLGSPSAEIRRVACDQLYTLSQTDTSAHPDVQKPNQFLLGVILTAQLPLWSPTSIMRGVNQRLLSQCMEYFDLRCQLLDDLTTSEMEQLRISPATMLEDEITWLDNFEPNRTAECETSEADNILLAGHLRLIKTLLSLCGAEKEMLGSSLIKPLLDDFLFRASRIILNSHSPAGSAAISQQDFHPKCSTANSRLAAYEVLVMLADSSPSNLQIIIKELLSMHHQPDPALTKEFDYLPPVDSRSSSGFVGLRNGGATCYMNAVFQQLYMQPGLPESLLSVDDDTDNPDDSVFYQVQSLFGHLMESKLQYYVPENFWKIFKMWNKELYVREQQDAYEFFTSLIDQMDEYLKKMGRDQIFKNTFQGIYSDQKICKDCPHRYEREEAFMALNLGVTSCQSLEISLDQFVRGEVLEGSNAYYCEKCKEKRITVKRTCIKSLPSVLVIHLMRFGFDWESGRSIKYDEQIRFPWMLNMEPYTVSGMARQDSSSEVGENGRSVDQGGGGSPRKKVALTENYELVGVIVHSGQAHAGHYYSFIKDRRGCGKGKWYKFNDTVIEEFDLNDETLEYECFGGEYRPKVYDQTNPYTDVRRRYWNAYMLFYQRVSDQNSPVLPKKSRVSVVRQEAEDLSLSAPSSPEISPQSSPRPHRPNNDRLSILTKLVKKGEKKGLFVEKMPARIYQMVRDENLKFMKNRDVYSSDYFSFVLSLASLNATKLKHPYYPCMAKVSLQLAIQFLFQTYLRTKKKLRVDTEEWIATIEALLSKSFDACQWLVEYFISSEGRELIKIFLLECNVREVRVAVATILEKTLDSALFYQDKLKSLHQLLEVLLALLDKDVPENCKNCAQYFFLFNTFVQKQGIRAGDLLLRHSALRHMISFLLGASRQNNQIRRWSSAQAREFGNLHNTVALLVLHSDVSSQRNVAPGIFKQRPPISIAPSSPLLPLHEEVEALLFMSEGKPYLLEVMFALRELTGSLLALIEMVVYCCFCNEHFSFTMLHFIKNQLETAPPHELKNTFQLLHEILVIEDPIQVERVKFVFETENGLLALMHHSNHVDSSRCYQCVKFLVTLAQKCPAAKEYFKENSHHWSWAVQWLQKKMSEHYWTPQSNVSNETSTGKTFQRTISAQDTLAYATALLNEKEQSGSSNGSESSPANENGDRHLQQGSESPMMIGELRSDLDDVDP
Outline: as §1

USP25 = target: T3, USP25 (UniProt Q9UHP3)
T3 sequence (whole entry): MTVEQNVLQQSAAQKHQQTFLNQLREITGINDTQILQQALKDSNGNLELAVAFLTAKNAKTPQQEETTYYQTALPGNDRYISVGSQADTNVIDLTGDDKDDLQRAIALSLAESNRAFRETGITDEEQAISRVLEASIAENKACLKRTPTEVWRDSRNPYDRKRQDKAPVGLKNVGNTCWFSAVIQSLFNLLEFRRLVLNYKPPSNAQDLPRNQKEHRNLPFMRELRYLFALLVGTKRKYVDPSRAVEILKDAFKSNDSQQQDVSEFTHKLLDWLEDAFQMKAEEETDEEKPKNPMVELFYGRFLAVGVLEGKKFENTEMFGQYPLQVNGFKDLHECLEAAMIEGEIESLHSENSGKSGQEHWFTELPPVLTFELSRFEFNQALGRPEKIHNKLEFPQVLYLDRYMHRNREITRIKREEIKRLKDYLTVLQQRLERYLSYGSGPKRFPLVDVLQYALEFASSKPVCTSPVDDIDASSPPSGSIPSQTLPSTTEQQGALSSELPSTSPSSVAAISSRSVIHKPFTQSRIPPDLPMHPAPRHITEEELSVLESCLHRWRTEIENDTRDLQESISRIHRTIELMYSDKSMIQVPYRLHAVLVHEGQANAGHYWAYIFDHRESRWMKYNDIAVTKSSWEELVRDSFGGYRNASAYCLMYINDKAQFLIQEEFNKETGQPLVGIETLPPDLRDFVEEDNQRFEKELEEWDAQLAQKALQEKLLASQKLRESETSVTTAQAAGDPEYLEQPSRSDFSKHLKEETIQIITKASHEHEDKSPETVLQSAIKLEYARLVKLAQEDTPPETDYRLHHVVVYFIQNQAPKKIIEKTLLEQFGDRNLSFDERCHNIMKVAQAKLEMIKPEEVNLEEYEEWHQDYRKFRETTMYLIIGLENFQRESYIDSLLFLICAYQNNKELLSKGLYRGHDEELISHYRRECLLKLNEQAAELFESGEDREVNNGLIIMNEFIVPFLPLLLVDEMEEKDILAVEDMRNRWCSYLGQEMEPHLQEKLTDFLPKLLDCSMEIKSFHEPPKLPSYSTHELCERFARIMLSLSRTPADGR
Outline: as §1

USP28 = target: T4, USP28 (UniProt Q96RU2)
T4 sequence (whole entry): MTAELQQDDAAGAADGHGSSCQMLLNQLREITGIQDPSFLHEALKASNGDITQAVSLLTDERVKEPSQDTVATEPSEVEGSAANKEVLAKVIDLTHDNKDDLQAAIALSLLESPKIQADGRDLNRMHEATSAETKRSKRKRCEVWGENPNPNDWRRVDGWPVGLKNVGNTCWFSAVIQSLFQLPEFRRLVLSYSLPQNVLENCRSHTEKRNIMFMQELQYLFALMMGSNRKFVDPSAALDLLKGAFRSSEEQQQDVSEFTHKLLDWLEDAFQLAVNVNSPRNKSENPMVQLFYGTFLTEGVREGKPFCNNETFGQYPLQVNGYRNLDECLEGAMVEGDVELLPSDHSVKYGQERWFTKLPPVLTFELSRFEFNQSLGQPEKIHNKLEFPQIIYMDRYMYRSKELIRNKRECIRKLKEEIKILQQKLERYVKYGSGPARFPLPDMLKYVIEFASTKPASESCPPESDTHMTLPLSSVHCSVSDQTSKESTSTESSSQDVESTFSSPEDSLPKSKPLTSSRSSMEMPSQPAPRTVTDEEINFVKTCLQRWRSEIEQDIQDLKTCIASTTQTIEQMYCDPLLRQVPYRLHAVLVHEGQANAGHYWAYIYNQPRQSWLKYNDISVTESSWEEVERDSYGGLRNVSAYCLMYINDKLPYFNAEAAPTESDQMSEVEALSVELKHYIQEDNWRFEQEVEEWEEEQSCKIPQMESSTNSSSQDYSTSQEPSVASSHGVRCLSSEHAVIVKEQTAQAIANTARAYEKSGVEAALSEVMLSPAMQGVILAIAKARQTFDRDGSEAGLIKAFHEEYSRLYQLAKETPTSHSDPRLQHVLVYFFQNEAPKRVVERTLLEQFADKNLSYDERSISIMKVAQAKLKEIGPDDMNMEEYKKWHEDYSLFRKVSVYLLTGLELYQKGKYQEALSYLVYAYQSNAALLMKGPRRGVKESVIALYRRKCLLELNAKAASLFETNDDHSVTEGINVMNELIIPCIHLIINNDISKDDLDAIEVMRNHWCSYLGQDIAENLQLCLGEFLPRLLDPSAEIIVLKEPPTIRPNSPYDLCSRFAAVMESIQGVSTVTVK
Outline: as §1

Measured: log2 ratio of Biotin-Ahx-Ub-VS probe labelling

Cc1ccc(CC(CO)CNC(=O)CCl)cc1 (stereo not given)
inactive: USP19 -0.487 | USP22 -0.0764 | USP24 -0.554 | USP25 -0.531 | USP28 -0.597
